# Source: PubChem (Johns Hopkins Ion Channel Center)
# An excerpt weighted towards active compounds, which were near 1.6% of everything screened.
# KCNQ2 inh = inhibitors of rat KCNQ2 potassium channel; O88943; CHO-K1 KCNQ2, FluxOR thallium flux, 20 min; active compounds read low; B-score at 10 µM; 1.1% of 310,000 active;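 active means fluorescence ratio B-score at most minus 3 library SDs, with starting brightness B-score within 2 library SDs, cut at about -5.5 in these data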
# Target sequence (O88943 whole entry, looked up): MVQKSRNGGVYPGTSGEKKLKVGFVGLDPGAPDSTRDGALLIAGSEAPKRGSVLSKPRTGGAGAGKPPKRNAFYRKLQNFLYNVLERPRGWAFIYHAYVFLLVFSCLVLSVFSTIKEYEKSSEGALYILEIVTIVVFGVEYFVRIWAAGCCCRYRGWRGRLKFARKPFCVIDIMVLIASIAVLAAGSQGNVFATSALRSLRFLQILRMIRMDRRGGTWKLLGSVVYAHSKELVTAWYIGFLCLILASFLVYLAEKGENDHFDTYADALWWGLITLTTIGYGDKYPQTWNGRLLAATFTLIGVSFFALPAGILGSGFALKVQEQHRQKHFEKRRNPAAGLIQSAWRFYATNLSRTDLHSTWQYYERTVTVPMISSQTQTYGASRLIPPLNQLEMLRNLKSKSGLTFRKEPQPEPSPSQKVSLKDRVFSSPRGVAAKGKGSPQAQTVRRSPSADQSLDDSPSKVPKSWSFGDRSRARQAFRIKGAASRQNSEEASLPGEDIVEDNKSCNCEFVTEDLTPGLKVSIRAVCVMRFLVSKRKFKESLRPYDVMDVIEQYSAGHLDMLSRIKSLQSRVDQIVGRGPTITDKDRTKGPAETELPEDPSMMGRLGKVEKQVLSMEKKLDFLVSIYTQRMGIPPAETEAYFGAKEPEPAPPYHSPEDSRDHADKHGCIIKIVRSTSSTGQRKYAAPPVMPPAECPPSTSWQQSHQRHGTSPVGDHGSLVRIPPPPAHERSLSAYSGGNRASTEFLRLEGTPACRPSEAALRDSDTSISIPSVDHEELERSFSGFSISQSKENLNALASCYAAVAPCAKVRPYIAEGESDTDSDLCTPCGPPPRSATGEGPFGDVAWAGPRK
# KCNQ2 enhance = potentiators of rat KCNQ2 potassium channel | O88943 | AID 2239 | CHO-K1 KCNQ2, FluxOR thallium flux fluorescence; active compounds read high | B-score at 10 µM | 0.54% of 310,000 active;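 active means fluorescence ratio B-score at least 3 SD of library B-scores, with initial fluorescence B-score within 3 of them, cut at about 5.3 in these data; same plate scores as AID 2156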;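 further: B-score of peak minus minimum over baseline fluorescence ratio after K+ and Tl+ stimulus; positive B-score means potentiation of KCNQ2 with more thallium influx and brighter signal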
# * hit, by the source's call; i = inactive; x = not tested or not shown.
SMILES,KCNQ2 inh,KCNQ2 enhance
Cc1ccc(N(C)C(=O)CN(C)S(=O)(=O)c2ccc3c(c2)n(C)c(=O)c(=O)n3C)cc1,i,0.16
Cn1c(-c2ccccc2)cc(=O)c2ccccc21,i,x
O=S(=O)(/N=C(/Nc1cccc2ccccc12)c1ccc(F)cc1)c1ccccc1,i,x
CCOC(=O)C1CCN(C(=O)C2COc3ccccc3O2)CC1 (stereo not drawn),i,x
O=C(Cc1ccc(F)cc1)Nc1nccs1,i,x
COc1ccc(N2C(=NC(=O)C(C)Oc3ccccc3)SC3CS(=O)(=O)CC32)cc1 (stereo not drawn),i,0.98
OCCNC(=S)Nc1cccc(Cl)c1Cl,i,x
Cc1ccc(C(=O)N2CCN(Cc3ccc4c(c3)OCO4)CC2)o1,i,0.38
CNC(=O)c1sc(N2N=C3/C(=C/c4ccccc4)CCCC3C2c2ccccc2)nc1C (stereo not drawn),-6.1*,-6.1
Cc1nc(N2CCN(Cc3ccc4c(c3)OCO4)CC2)c2cc(-c3ccccc3)sc2n1,-6.4*,-6.4
COC(=O)c1cn(NC(=O)c2cc([N+](=O)[O-])ccc2F)c(=O)c2ccccc12,i,x
Cc1onc(-c2ccccc2)c1C(=O)NCCc1c[nH]c2ccccc12,-5.7*,-5.7
CC(c1ccco1)N(C(=O)c1ccccc1F)c1ccccn1 (stereo not drawn),i,0.26
CC1=CC(C)(C)N(C(=O)c2ccccc2)c2ccccc21,-5.6*,-5.6
Oc1cccc(Nc2nc(NCC3CCCO3)c3ccccc3n2)c1 (stereo not drawn),i,x
CCNc1nc(NCC)n2c(SC(C(=O)Nc3cc(C)ccc3C)c3ccccc3)nnc2n1 (stereo not drawn),i,x
COC(=O)c1ccc(COc2ccccc2/C=C(\C#N)C(=O)Nc2c(C)cc(C)cc2C)cc1,-7.2*,-7.2
Cc1ccc(-n2nc3c(=O)n(C(C)C(=O)NCCCc4ccccc4)nc(C)c3c2C)cc1 (stereo not drawn),i,x
Cc1ccccc1Nc1nc(N)nc(COC(=O)CC2CC3CCC2C3)n1 (stereo not drawn),i,20*
Cc1c(C(=O)O)cccc1-c1ccc(C=O)o1,i,x
CC(=O)Nc1cccc(OCC(=O)Nc2ccccc2)c1,i,1.1
Cc1cccc(OCC(=O)NNC(=O)C2CCN(c3ncnc4sc(C)c(C)c34)CC2)c1,i,x
CC(C)(CNC(=O)c1ccc(Br)o1)CNC(=O)c1ccc(Br)o1,i,1.2
Cc1ccc(-n2nc3c(=O)n(CCCC(=O)NC4CCC(C)CC4)nc(C)c3c2C)cc1 (stereo not drawn),i,0.07
Cc1ccc(N(CC(=O)Nc2ccccc2-c2ccccc2)S(=O)(=O)c2ccccc2)c(C)c1,-7.7*,-7.7
SMILES,KCNQ2 inh,KCNQ2 enhance
O=C(Nc1ccccc1C(=O)NC(Cc1ccccc1)C(=O)NC1CCCCC1)c1ccccc1 (stereo not drawn),-7.2*,-7.2
O=c1c2ccc(Cl)cc2[nH]c(=S)n1CCC1=CCCCC1,i,8.7*
CN(C1=C(NC(=O)c2ccc(Cl)cc2)C(=O)c2ccccc2C1=O)c1ccccc1,-6.3*,-6.3
CN(C)S(=O)(=O)c1cc([N+](=O)[O-])ccc1N1CCCCCC1,i,x
COc1ccc(Nc2nc3ccccc3nc2-n2nc(C)cc2C)cc1,i,x
O=C(Nc1c2c(nn1-c1ccc(F)cc1)CS(=O)C2)c1ccc(Br)o1 (stereo not drawn),i,0.96
CN1CCN(CCCNC(=O)c2ccc(CSCc3cccc(Cl)c3)o2)CC1,i,1.2
CN(C)c1ccc(N/C=C/C(=O)C(C)(C)C)cc1,i,x
Cc1cccc(N2CCN(C(=O)CCC(=O)N3CC(C)Oc4ccccc43)CC2)c1C (stereo not drawn),-5.9*,-5.9
CCN(CC(=O)NCc1ccc(Cl)cc1)C(=O)CSc1ccc(F)cc1,i,x
CCCN(CCC)C(=O)CC(c1ccccc1)c1cc(C)ccc1O (stereo not drawn),-6*,-6
COc1ccccc1NS(=O)(=O)c1ccc(-c2cnc(C3CC3)o2)cc1,i,x
COc1ccccc1CNC(=O)C1(c2ccc(Cl)cc2)CC1,-5.7*,-5.7
O=C(NCc1ccc2c(c1)OCO2)c1ccc2c(c1)N(Cc1c(F)cccc1Cl)C(=O)CS2,i,8.7*
COc1ccc(NS(=O)(=O)c2csc(C(N)=O)c2)cc1,i,0.01
COc1ccc(CN(C(=O)CSc2nnc(-c3ccc(F)cc3)o2)c2ccc(F)cc2)cc1,i,x
CCOc1ccc(S(=O)(=O)N2CCC(C(=O)NC3CC3)CC2)cc1C,i,2.2
CN(C(=O)COC(=O)c1sc2ccccc2c1Cl)C1CCCCC1,i,x
COc1ccc(C2NC(=O)NC(c3ccccc3)=C2c2nc3ccccc3s2)cc1 (stereo not drawn),i,2
CCOC(=O)C1=C(CNCc2ccccc2Cl)NC(=O)NC1c1cccc([N+](=O)[O-])c1 (stereo not drawn),-6.3*,-6.3
COc1cccc(-c2ccc(NC(=O)C3CCCN(Cc4cnc(C)n4C)C3)cc2)c1 (stereo not drawn),i,x
Cc1cc(NC(=O)COC(=O)[C@H](Cc2c[nH]c3ccccc23)NC(=O)c2ccc(F)cc2)no1,-7.2*,-7.2
CSc1cccc(NC(=O)C2CCN(S(=O)(=O)c3ccc4c(c3)NC(=O)CO4)CC2)c1,i,0.19
COC(=O)C1=C(C)NC(C)=C(C(=O)O[C@@H]2CCCN(Cc3ccccc3)C2)[C@@H]1c1cccc([N+](=O)[O-])c1,-5.8*,-5.8
CCOC(=O)C(NC(=O)NCc1ccccc1OC)(OCC)C(F)(F)F (stereo not drawn),i,0.46
SMILES,KCNQ2 inh,KCNQ2 enhance
COc1ccc(Nc2nc(N3CCCCC3)c3ccccc3n2)cc1,i,x
CN(Cc1ccccc1)C(=O)c1cc2ccccc2o1,i,x
CCOC(=O)c1ccc(S(=O)(=O)N2CCN(CC(=O)NC(=O)NC3CCCCC3)CC2)cc1,-5.6*,-5.6
Cc1cc(Br)ccc1NC(=O)CN(C)C(=O)c1cc([N+](=O)[O-])ccc1N1CCOCC1,-6.5*,-6.5
Cc1cc(/C=C(/C#N)c2cccc(F)c2)c(C)n1-c1cccnc1,-8*,-8
Cc1cc(NC(=O)CC(C)C)c(=O)n(Cc2ccccc2F)c1,i,x
COc1ccc(C2NC(c3ccc(OC)cc3OC)C(C)C(=O)C2C)c(OC)c1 (stereo not drawn),i,0.64
C/C=C(\C)C(=O)NCCN1C2=NC[C@H](Cc3ccccc3)N2C[C@@H]1Cc1ccc(OC)cc1,i,0.09
O=C(N1CCC(n2nc(-c3ccccc3)oc2=O)CC1)C1(c2ccc(Cl)cc2)CC1,-8.2*,-8.2
O=C(CC(C(=O)O)c1ccc(Cl)cc1)c1ccccc1 (stereo not drawn),i,x
COc1cc(OC)cc(C(=O)Nc2nc(CC(=O)NCc3ccc(F)cc3)cs2)c1,i,x
CCN(C(=O)c1ccco1)C1C2CC3CC(C2)CC1C3 (stereo not drawn),i,x
CCOC(=O)C(Cc1ccccc1)C(=O)Nc1cccc2ccccc12 (stereo not drawn),-5.8*,-5.8
O=C(c1ccco1)N1CCN(CCCCOc2ccc(F)cc2)CC1,i,0.84
COc1ccc2o/c(=N\O)c(C(=O)Nc3ccc(C)cc3)cc2c1,-10*,-10
CCN(CC)S(=O)(=O)c1cccc(NC(=O)COc2ccc(C#N)cc2OC)c1,i,7.5*
CCOC(=O)c1cc(-c2ccc(F)cc2)n(CC(=O)NCc2cccnc2)c1C,i,x
Cc1cc([N+](=O)[O-])nn1CC(=O)N/N=C/c1ccc(O)cc1O,i,0.22
